Shown are actives, neighbours in structure and some others; about 10% of the full set was active somewhere.
JMJD2A Tudor – JMJD2A Tudor domain (human) inhibition; AlphaScreen JMJD2A-Tudor / H3K4me3 peptide binding; Potency, µM (doses to about 114 µM), without a hit: top-dose activity change, negative = inhibition, most hits filed as inhibitors; actives 4.4% (n = 390,000); AID 504339; also: potency is read from the fitted curve at half-maximal effect; % is scaled to controls: 0 for no effect and ±100 for the full control effect; nearly all actives have a fitted effect of over 50% in size
HP1b chromo inh – inhibitors of HP1-beta chromodomain binding to methylated histone tails; actives 0.56% (n = 390,000); Potency, µM (highest dose often 114 µM), inactives show at the top dose activity change, negative = inhibition, hits mostly inhibitors; AlphaScreen HP1-beta / biotin-H3K9me3 peptide binding; also: potency is read from the fitted curve at half-maximal effect; nearly all actives have a fitted effect of over 70% in size
Target sequence (P83916 whole entry, looked up): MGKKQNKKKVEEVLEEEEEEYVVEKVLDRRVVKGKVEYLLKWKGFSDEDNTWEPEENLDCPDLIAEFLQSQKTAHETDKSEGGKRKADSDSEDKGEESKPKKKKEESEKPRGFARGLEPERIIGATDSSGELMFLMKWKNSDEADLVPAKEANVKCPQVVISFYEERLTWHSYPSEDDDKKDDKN
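Compound inhibition of the preformed complex between 50 nM HP1-beta and 50 nM biotinylated H3K9me3 peptide was read by AlphaScreen. Buffer was PBS pH 7.4 with 0.01% Tween-20. Incubations ran 30 min at room temperature, with 10 ug/mL donor/acceptor beads.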
G9a inh – inhibitors of human histone lysine methyltransferase G9a; Potency, µM (highest dose often 102 µM), for inactives: at the top dose activity, negative = inhibition, actives largely listed as inhibitors; AID 504332; Q96KQ7; G9a H3K9 monomethylation, AlphaScreen, 2 h; actives 8.8% (n = 350,000); also: potency is read from the fitted curve at half-maximal effect; % is scaled to controls: 0 for no effect and ±100 for the full control effect; nearly all actives have a fitted effect of over 75% in size
Target sequence (Q96KQ7 913-1193 limits assumed): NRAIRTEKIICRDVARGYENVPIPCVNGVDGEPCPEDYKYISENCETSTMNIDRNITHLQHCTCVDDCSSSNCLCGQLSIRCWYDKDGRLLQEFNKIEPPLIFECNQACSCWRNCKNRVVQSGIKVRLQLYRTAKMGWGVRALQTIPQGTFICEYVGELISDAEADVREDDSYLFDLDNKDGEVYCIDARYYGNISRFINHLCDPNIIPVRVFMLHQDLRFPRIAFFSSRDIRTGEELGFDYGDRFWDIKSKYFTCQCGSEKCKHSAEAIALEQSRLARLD
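Compounds were preincubated with 20 nM G9a for 15 min, after which biotinylated H3K9 peptide (500 nM) and SAM (20 uM) started a 2 h room-temperature reaction. Monomethylated product was quantified by antibody-based AlphaScreen chemiluminescence.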
BAZ2B inh – BAZ2B (human) inhibition | Q9UIF8 | AlphaScreen BAZ2B-H3K14Ac peptide displacement | Potency, µM (titrated, usually from 114 µM), without a hit: at the highest dose activity change, negative = inhibition, usual class: inhibitors | actives 4.4% (n = 360,000) | AID 504333; also: potency is read from the fitted curve at half-maximal effect; % is scaled to controls: 0 for no effect and ±100 for the full control effect; nearly all actives have a fitted effect of over 60% in size
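Protein-peptide AlphaScreen: BAZ2B 50 nM, b-H3K14Ac 50 nM, 1x PBS pH 7.4 + 0.01% Tween-20. Preincubation 30 min RT; cpd 30 min RT (top 110 uM); beads 20 min RT, light-protected.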
CtBP-E1A inh – inhibitors of CtBP/E1A interaction | activity change, % (test concentration not listed) | AlphaScreen GST-E1A/His-CtBP binding, 1536-well; hits give low values | actives 0.49% (n = 340,000); in the data active = activity change below about -65%; inconclusive = mostly about -30% to -63%; also: % is scaled to controls: 0 for no effect and ±100 for the full control effect
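Homogeneous bead-based format: GST-tagged E1A captured on glutathione donor beads, His-tagged CtBP on nickel acceptor beads; compounds precede bead addition by 2 h at 37 °C.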
Six1-Eya2 inh – Six1/Eya2 interaction inhibition | Q15475+O00167 | AlphaScreen GST-Six1/His-Eya2 binding, biochemical; hits give low values | activity change, % (no concentration beside the values) | actives 0.56% (n = 360,000) | AID 651725; in the data active = activity change below about -65%; inconclusive = mostly about -30% to -63%; also: % is scaled to controls: 0 for no effect and ±100 for the full control effect
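Six1/Eya2 binding was read as AlphaScreen signal after compounds were pinned into GST-Six1 plus His-tagged Eya2 (5X stock 250/500 nM) in pH 8.0 Tris/NaCl/TCEP buffer, beads added, then incubated 1 h, 37 C, dark.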
* marks the source's active call; other numbers are inactive results; [ ] = remark or other dose. Unless noted, calls follow the shape of the dose curve; as a rule, active = well fitted inhibition curve with a large enough effect; inconclusive = small, poorly fitted or top-dose-only effect; inactive = no such curve, though single readings can be large or run the other way.

What do the screens show for `CCc1c(C)nc2c(C#N)c[nH]n2c1=O`?
JMJD2A Tudor: -12.7%; HP1b chromo inh: 17.5%; G9a inh: 16.5%[2.33 µM]; BAZ2B inh: -16.8%; CtBP-E1A inh: -77.4*; Six1-Eya2 inh: inconclusive

Results for Cn1cnc([N+](=O)[O-])c1Oc1ccc2ccccc2c1 ?
JMJD2A Tudor: -23.6%; HP1b chromo inh: 22.6%; G9a inh: 50.1µM*; BAZ2B inh: -7.1%; CtBP-E1A inh: -8.0; Six1-Eya2 inh: 2.1

Results for CC(=O)Nc1sc2c(c1C(N)=O)CCCC2 ?
JMJD2A Tudor: -4.6%[57.1 µM]; HP1b chromo inh: 48.4%; G9a inh: -1.2%[12.7 µM]; BAZ2B inh: -6.5%; CtBP-E1A inh: 0.7; Six1-Eya2 inh: -1.6

How did O=C(NCCc1ccc(O)c(O)c1)C1COc2ccccc2O1 (centres undefined) do in these assays?
JMJD2A Tudor: 17.8µM*; HP1b chromo inh: 35.5µM*; G9a inh: 2.24µM*; BAZ2B inh: -13.1%; CtBP-E1A inh: 0.3; Six1-Eya2 inh: 0.7

How did CCc1nc(SCC(=O)Nc2ccc(N(C)C)cc2)n[nH]1 do in these assays?
JMJD2A Tudor: -19.3%; HP1b chromo inh: 2.9%; G9a inh: -16.8%[0.501 µM]; BAZ2B inh: -7.1%; CtBP-E1A inh: -0.8; Six1-Eya2 inh: 2.6

How did Cc1ccc2c(CC(=O)Nc3ccc(S(=O)(=O)N4CCCCC4)cc3)coc2c1C do in these assays?
JMJD2A Tudor: -19.1%; HP1b chromo inh: 13.6%; G9a inh: -6.8%[59 µM]; BAZ2B inh: inconclusive

Results for C=CCn1c(O)c(N=NC(=O)OC(C)(C)C)c2ccccc21 ?
JMJD2A Tudor: -8.1%; HP1b chromo inh: 13.5%; G9a inh: 8.3%[59 µM]; BAZ2B inh: -4.2%; CtBP-E1A inh: 1.1; Six1-Eya2 inh: -3.7

Results for COc1ccc(C2CC(=O)c3c([nH]c(C(=O)OC4CCCCCC4)c3C)C2)cc1OC (centres undefined) ?
JMJD2A Tudor: -8.9%; HP1b chromo inh: 18.2%; G9a inh: 6.0%[59 µM]; BAZ2B inh: -1.3%

How did CCC(C)C(=O)Nc1nc(C)c(-c2csc(Nc3ccc(Cl)cc3)n2)s1 (centres undefined) do in these assays?
JMJD2A Tudor: inconclusive; HP1b chromo inh: -22.5%; G9a inh: 2.1%[0.501 µM]; BAZ2B inh: inconclusive; Six1-Eya2 inh: -12.2

How did COc1ccc(C(=O)NCC(c2ccc(N(C)C)cc2)N2CCCC2)c(OC)c1 (centres undefined) do in these assays?
JMJD2A Tudor: inconclusive; HP1b chromo inh: -24.3%; G9a inh: inconclusive; BAZ2B inh: inconclusive

What do the screens show for `CC1(c2ccccc2)CC(C)(C)N2C(=O)/C(=C3\SC(=S)NC3=O)c3cccc1c32` (centres undefined)?
JMJD2A Tudor: 28.2µM*; HP1b chromo inh: 14.1µM*; G9a inh: inconclusive; BAZ2B inh: inconclusive; CtBP-E1A inh: 5.4; Six1-Eya2 inh: -7.3

What do the screens show for `CCn1c(C(=O)NCc2ccc(C)cc2)cc2sc(Cl)cc21`?
JMJD2A Tudor: 5.1%; HP1b chromo inh: 55.6%; G9a inh: 18.8%[59 µM]; BAZ2B inh: 9.5%

What do the screens show for `Nc1ccc(S(=O)(=O)Nc2ccc(C(=O)c3ccccc3)cc2)cc1`?
JMJD2A Tudor: -19.3%; HP1b chromo inh: 18.5%; BAZ2B inh: -10.7%; CtBP-E1A inh: 5.7; Six1-Eya2 inh: 0.7

How did O=C(CSc1nc2c(cnn2-c2ccc(F)cc2)c(=O)[nH]1)N1CCOCC1 do in these assays?
JMJD2A Tudor: -12.1%; HP1b chromo inh: 19.8%; G9a inh: 79.4µM*; BAZ2B inh: 8.5%; CtBP-E1A inh: -15.9; Six1-Eya2 inh: 0.0

Source: PubChem BioAssay (National Center for Advancing Translational Sciences (NCATS))
